Results filed as inconclusive are left out. A call without a number means that no potency is given here. Calls of active or inactive are those of the source. Calls come from the whole dose curve; as a rule, active = well fitted cell-killing curve with a large enough effect; inconclusive = small, poorly fitted or top-dose-only effect, or effect the other way; inactive = no such curve, though single readings can be large or run the other way.
Potency is the fitted concentration of half-maximal effect.

This assay is described as follows: Quantitative High-Throughput drug screen in 47 multiple myeloma cell lines against the NCATS MIPE library collection: LP1_DSMZ cell viability assay (AID 1918982). Note: nearly all actives have a fitted effect of over 35% in size. Conditions: LP1 myeloma viability, CellTiter-Glo ATP luminescence, 48 h; series mostly up to 45.8 µM. The source says:
PI: Beverly A. Mock Ph.D.
Laboratory of Cancer Biology and Genetics,
Center for Cancer Research, National Cancer Institute,
National Institute of Health, Bethesda, Maryland
Drug resistance and disease progression are common in multiple myeloma (MM) patients, underscoring the need for new therapeutic combinations. […] We hypothesized that effective combinations would reduce MYC expression and enhance p16 activity. […] These preclinical data identify potentially useful drug combinations for evaluation in drug-resistant MM and reveal potential mechanisms of combined drug sensitivity.
Described herein is the primary MIPE qHTS used to cherrypick compounds. Validated compounds were then further tested for potential synergistic activiy.
[1] Peat TJ, Gaikwad SM, Dubois W, Gyabaah-Kessie N, Zhang S, Gorjifard S, Phyo Z, Andres M, Hughitt VK, Simpson RM, Miller MA, Girvin AT, Taylor A, Williams D, D'Antonio N, Zhang Y, Rajagopalan A, Flietner E, Wilson K, Zhang X, Shinn P, Klumpp-Thomas C, McKnight C, Itkin Z, Chen L, Kazandijian D, Zhang J, Michalowski AM, Simmons JK, Keats J, Thomas CJ, Mock BA. Drug combinations identified by high-throughput screening promote cell cycle transition and upregulate Smad pathways in myeloma. Cancer Lett. 2023 Aug 1;568:216284. doi: 10.1016/j.canlet.2023.216284. Epub 2023 Jun 24. PMID: 37356470; PMCID: PMC10408729.
SEQUENCE No. (e.g., 1, 2, 3, etc.); […] (e.g., Cells, Incubation, Reagent, etc.); VALUE and DESCRIPTION.
1; Cells; 5 uL; white, solid bottom 1536-well Greiner assay plate.
2; Compounds; 23 nL; Kalypsis pin tool (Wako USA) equipped with a 1536-well pin head to transfer to the assay plates.
3; Incubation; 48 hours; 37C incubation.
4; Reagent;5uL; CellTiter Glo (Promega).
5; Detector; 425V; Luminescence; Viewlux PerkinElmer.
NOTES (numbers refer to Sequence numbers above)
1. The cell-based screening methods employed in this study were like those previously published. Briefly, the corresponding myeloma cell lines were screened in 1,536-well plates with 500 cells, 5-uL per well for inhibition of cell viability (assessed by measuring ATP levels with CellTiterGlo).
2. NCATS MIPE 4.0 library of approved and investigational drugs were added using the Kalypsis pin tool. Wells treated with DMSO only for 100% viability and media only for 0% viability were used as controls.
3. The assay plates were covered and incubated for 48 hours in a 37C, 5% CO2 incubator with controlled humidity.
4. After 48 hours, CellTilter-GloTM luminescent substrate mix (Promega) reagent was added to the assay plate and plates we incubated for 5 min at room temperature.
5. Signal was measured as median relative luminescence units on a ViewLux (PerkinElmer) multiplate reader.
[1] Heske CM, Davis MI, Baumgart JT, Wilson K, Gormally MV, Chen L, Zhang X, Ceribelli M, Duveau DY, Guha R, Ferrer M, Arnaldez FI, Ji J, Tran HL, Zhang Y, Mendoza A, Helman LJ, Thomas CJ. Matrix Screen Identifies Synergistic Combination of PARP Inhibitors and Nicotinamide Phosphoribosyltransferase (NAMPT) Inhibitors in Ewing Sarcoma. Clin Cancer Res. 2017 Dec 1;23(23):7301-7311. doi: 10.1158/1078-0432.CCR-17-1121. Epub 2017 Sep 12. PMID: 28899971; PMCID: PMC6636827.
As for `CN1C(=O)C[C@H](C(=O)N[C@@H](Cc2cnc[nH]2)C(=O)N2CCC[C@@H]2C(N)=O)NC1=O`, the Potency result is “inactive”.

Consider `Cc1ccc2c(=O)c3cccc(CC(=O)O)c3oc2c1C`, for which the Potency entry was “inactive”.

Take `COc1cccc(OC)c1-c1cc(C(=O)NC2(C(=O)O)C3CC4CC(C3)CC2C4)nn1-c1ccnc2cc(Cl)ccc12` (stereo not given): the Potency entry is “inactive”.

Consider `Cc1ccccc1C(C(=O)NC1CCCCC1)N(C(=O)CNc1ccc(C#N)cc1)c1cccc(F)c1` (stereo not given), for which the Potency entry is “inactive”.

As to `O=c1[nH]c(=O)n([C@H]2C[C@@H](O)[C@@H](CO)O2)cc1I`, the Potency entry was “inactive”.

On to `O=C(NC[C@H](O)CO)c1ccncc1Nc1ccc(I)cc1F`, for which the Potency entry is “inactive”.

For `C[C@H](CCC(=O)O)[C@H]1CC[C@H]2[C@H]3[C@@H](CC[C@]12C)[C@@]1(C)CC[C@@H](O)C[C@H]1C[C@@H]3O`, the Potency is 16.6 µM (active).

With `CC(C)[C@H](O)C(=O)N[C@@H](C)C(=O)N[C@@H]1C(=O)N(C)CCc2ccccc21`, the Potency entry is “inactive”.

In the case of `NC[C@H]1O[C@H](O[C@@H]2[C@@H](O)[C@@H](O[C@H]3O[C@H](CO)[C@@H](O)[C@H](N)[C@@H]3O)[C@H](N)C[C@@H]2N)[C@H](O)[C@@H](O)[C@H]1O`, the Potency entry was “inactive”.

Consider `CC(=O)OCC(=O)[C@@]12OC(C)(C)O[C@H]1C[C@H]1[C@@H]3C[C@H](F)C4=CC(=O)C=C[C@]4(C)[C@@]3(F)[C@@H](O)C[C@@]12C`, for which the Potency was 0.0264 µM (active).

For the compound `CC(C)c1onc(-c2c(Cl)cccc2Cl)c1COc1ccc(C=Cc2cccc(C(=O)O)c2)c(Cl)c1`, the Potency result is “inactive”.

With `CN1CCC(COc2cnc(-c3cccc(Cn4nc(-c5cccc(C#N)c5)ccc4=O)c3)nc2)CC1`, the Potency is 18.7 µM (active).

Take `CN1CCC[C@H]1CCO[C@](C)(c1ccccc1)c1ccc(Cl)cc1`: the Potency result was “inactive”.

As to `Cc1nc(C(=O)NCC(=O)O)c(O)c2ccc(Oc3ccccc3)cc12`, the Potency result is “inactive”.

As to `CCC[C@H](Nc1nc(-c2ccc(NC(=O)NCC)c(OC)c2)ncc1C)c1cccnc1`, the Potency is 0.0187 µM (active).

As to `CC1(C)[C@H]2CC[C@]3(C)[C@@H](C(=O)C=C4[C@@H]5C[C@@](C)(C(=O)O)CC[C@]5(C)CC[C@]43C)[C@@]2(C)CC[C@@H]1O`, the Potency entry was “inactive”.

As to `O=c1[nH]c(=O)n([C@H]2C[C@@H](O)[C@@H](CO)O2)cc1C(F)(F)F`, the Potency result was “inactive”.

As to `C=C[C@@H]1CN2CCC1C[C@@H]2C(O)c1ccnc2ccc(OC)cc12` (stereo not given in full), the Potency result is “inactive”.

On to `O=C(Nc1ccccc1)Nc1ccc(-c2ccc(C(=O)[C@H]3CCC[C@H]3C(=O)O)cc2)cc1`, for which the Potency result is “inactive”.

Consider `CN(C)N=Nc1nc[nH]c1C(N)=O`, for which the Potency entry was “inactive”.

As for `OC[C@H]1O[C@@H](Oc2ccc(O)cc2)[C@H](O)[C@@H](O)[C@H]1O`, the Potency entry is “inactive”.

Take `CC(C)=CCCC(C)=CCCC(C)=CCCC(C)=CCCC(C)=CCCC(C)=CCCC(C)=CCCC(C)=CCCC(C)=CCO`: the Potency result was “inactive”.

In the case of `NC(N)=Nc1nc(CSCCC(N)=NS(N)(=O)=O)cs1`, the Potency result was “inactive”.

With `CCCCc1ccc(NS(=O)(=O)c2ccc(C)c(C(=O)N3CCN(c4cccc(C)c4C)CC3)c2)cc1`, the Potency is 23.5 µM (active).

Consider `O=C(Nc1ncc(SCCN2CCCC2)s1)[C@]1(c2ccc(S(=O)(=O)C3CC3)cc2)C[C@@H]1C1CCCCC1`, for which the Potency is 20.9 µM (active).

Regarding `Cc1cc2nc3c(=O)[nH]c(=O)nc-3n(CC(O)C(O)C(O)CO)c2cc1C` (stereo not given), the Potency entry is “inactive”.

`CS(=O)(=O)c1ccc(C2=C(c3ccccc3)C(=O)OC2)cc1`: the Potency result is “inactive”.

Turning to `CC(=O)N1CCN(c2ccc(OCc3nn(C)c(C)c3-c3cccc4c(CCCOc5cc(C)c(Cl)c(C)c5)c(C(=O)O)n(Cc5cccnc5)c34)cc2)CC1`, the Potency result was “inactive”.

`CNC(=O)c1ccc2c(C(=Nc3cccc(CN(C)C)c3)c3ccccc3)c(O)[nH]c2c1`: the Potency entry was “inactive”.

For the compound `CCC(C)SSc1ncc[nH]1` (stereo not given), the Potency was 8.33 µM (active).

For the compound `CN1CCN(c2ncc(-c3cc(Cl)cc(Cl)c3Cl)c(N)n2)CC1`, the Potency result was “inactive”.

For the compound `CNC(=O)c1cc(Oc2ccc(NC(=O)Nc3ccc(Cl)c(C(F)(F)F)c3)c(F)c2)ccn1`, the Potency is 16.6 µM (active).

`COc1ccc(-c2cc3nccn3c(Nc3ncccc3C(N)=O)n2)cc1OC`: the Potency was 3.32 µM (active).

With `CCNC(=O)CCCC=CC[C@@H]1[C@H](C=CC(O)CCc2ccccc2)[C@@H](O)C[C@@H]1O` (stereo not given in full), the Potency entry was “inactive”.

As to `O=C1CCCC(=O)C1C(=O)c1ccc(C(F)(F)F)cc1[N+](=O)[O-]`, the Potency result was “inactive”.

For the compound `O=C(CCCN1CCN(c2ccc(F)cc2)CC1)NC1c2ccccc2CSc2ccccc21` (stereo not given), the Potency was 2.96 µM (active).

As to `COc1cc2ncn(-c3cc(OCc4ccccc4S(C)(=O)=O)c(C#N)s3)c2cc1OC`, the Potency result was “inactive”.

`CN1c2ccccc2C(=O)N2CCc3c([nH]c4ccccc34)C21` (stereo not given): the Potency entry was “inactive”.

For the compound `CN1CCN2c3ncccc3Cc3ccccc3C2C1` (stereo not given), the Potency entry was “inactive”.

In the case of `CCOC(=O)N1CCN([N+]([O-])=NOc2cc(ON=[N+]([O-])N3CCN(C(=O)OCC)CC3)c([N+](=O)[O-])cc2[N+](=O)[O-])CC1`, the Potency was 33.2 µM (active).

The values above are taken from PubChem BioAssay (NCATS).
